Compound activity from PubChem.
Compounds with a hit are over-represented: about 3.1% of the library has one in this group of screens.
EPAC1 ag val = validation of human EPAC1 agonists. EPAC1 Rap1b BODIPY-GDP exchange, fluorescence. Potency, µM, without a hit: max response, positive = active, hits mostly activators. O95398. hit rate 1% among 16,000. AID 1645883; note: nearly all actives have a fitted effect of over 70% in size
EPAC2 antag = human EPAC2 antagonism, validation. AID 1645886. EPAC2 Rap1B BODIPY-GDP exchange, fluorescence. Potency, µM (highest dose often 112 µM), for the others: top-dose activity, negative = inhibition, usual class: inhibitors. hit rate 1.7% among 16,000. Q8WZA2;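 note: 100% = activation by cAMP agonist control; nearly all actives have a fitted effect of over 40% in size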
Target sequence (Q8WZA2 whole entry, looked up): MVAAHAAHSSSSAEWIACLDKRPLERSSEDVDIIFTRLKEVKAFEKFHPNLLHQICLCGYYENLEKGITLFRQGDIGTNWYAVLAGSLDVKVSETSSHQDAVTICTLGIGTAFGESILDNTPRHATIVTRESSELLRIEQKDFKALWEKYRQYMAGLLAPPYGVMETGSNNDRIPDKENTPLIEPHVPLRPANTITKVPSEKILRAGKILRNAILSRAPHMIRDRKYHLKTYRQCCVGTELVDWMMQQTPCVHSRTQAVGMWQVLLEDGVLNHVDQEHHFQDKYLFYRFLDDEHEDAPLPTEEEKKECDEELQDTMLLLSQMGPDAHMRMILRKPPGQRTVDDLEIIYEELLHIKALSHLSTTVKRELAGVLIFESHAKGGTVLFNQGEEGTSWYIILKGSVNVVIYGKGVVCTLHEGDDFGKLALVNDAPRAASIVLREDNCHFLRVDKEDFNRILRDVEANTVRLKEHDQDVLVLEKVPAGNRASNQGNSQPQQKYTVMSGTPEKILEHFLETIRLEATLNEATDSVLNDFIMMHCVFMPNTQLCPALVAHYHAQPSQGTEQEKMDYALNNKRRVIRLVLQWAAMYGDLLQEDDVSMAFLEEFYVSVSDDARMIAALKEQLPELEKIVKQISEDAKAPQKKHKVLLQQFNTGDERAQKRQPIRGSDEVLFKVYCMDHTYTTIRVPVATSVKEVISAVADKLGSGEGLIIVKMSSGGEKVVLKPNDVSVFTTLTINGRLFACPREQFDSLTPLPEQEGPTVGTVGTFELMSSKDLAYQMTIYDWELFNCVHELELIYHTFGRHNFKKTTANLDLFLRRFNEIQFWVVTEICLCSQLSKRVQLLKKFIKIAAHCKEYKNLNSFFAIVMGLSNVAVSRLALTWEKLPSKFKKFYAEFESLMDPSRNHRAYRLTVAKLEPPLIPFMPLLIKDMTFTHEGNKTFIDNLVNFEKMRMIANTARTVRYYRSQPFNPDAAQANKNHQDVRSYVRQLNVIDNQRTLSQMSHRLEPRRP
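Normalized against a 6.5 mM cAMP agonist control, compounds were tested on 100 nM EPAC2 exchanging Rap1B-bound BODIPY-GDP (250 nM) for 50 uM GDP. Fluorescence drop (ex 480, em 540 nm) was tracked at room temperature over 30 min at 5-min intervals.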
* = called active by the depositor; ! = not confirmed by another sample; [ ] = another dose, or the depositor's remark. Calls come from the whole dose curve; as a rule, active = well fitted curve in the direction sought with a large enough effect; inconclusive = small, poorly fitted or top-dose-only effect, or another doubt; inactive = no such curve, though single readings can be large; an effect the other way counts as inactive or inconclusive. Unless noted, % is set by controls: 0 for no effect and ±100 for the full control effect; potency is the fitted concentration of half-maximal effect.

For O=C1C(I)=CC(=C(c2cc(I)c(O)c(I)c2)c2ccccc2C(=O)O)C=C1I the results were EPAC1 ag val 7.1% and EPAC2 antag 44.7µM*!.
`[H+].[H+].[Hg+2].[O-]B([O-])[O-].[c-]1ccccc1` gave EPAC1 ag val -6.6% and EPAC2 antag 3.7%.
For CCCCN(CC)c1c([N+](=O)[O-])cc(C(F)(F)F)cc1[N+](=O)[O-] the results were EPAC1 ag val inconclusive and EPAC2 antag -33.0%.
For C[C@H]1[C@@H]2Cc3ccc(O)cc3[C@@]1(C)CCN2C the results were EPAC1 ag val 14.4% and EPAC2 antag 17.8%[453 µM].
Screening C[C@@]1(CO)[C@H](O)CC[C@@]2(C)[C@H]1CC[C@H]1C[C@@H]3C[C@@]12CC[C@]3(O)CO returned EPAC1 ag val -62.2% and EPAC2 antag 63.1µM*.
`NC[C@H](CS(=O)(=O)O)c1ccc(Cl)cc1` gave EPAC1 ag val 2.1% and EPAC2 antag -16.6%.
`CC[C@@]1(O)CC(O)c2c(cc3c(c2O)C(=O)c2c(O)ccc(O)c2C3=O)C1C(=O)OC` (some centres not stated) gave EPAC1 ag val 112µM* and EPAC2 antag 37.9%.
For CCOC(=O)[C@]12Cc3cc(OC)c(OC)cc3[C@H]1N(Cc1ccccc1)C(=O)c1ccccc12 the results were EPAC1 ag val -41.7% and EPAC2 antag -3.1%.
Screening CN(C)[C@H](Cc1ccccc1)c1ccccc1 returned EPAC1 ag val -7.8% and EPAC2 antag 1.5%.
Screening OC[C@@H](O)[C@H]1O[C@@H]2O[C@@H](C(Cl)(Cl)Cl)O[C@@H]2[C@H]1O returned EPAC1 ag val -15.0% and EPAC2 antag -22.8%.
`CCCN(CCC)c1c([N+](=O)[O-])cc(S(N)(=O)=O)cc1[N+](=O)[O-]` gave EPAC1 ag val -120.6% and EPAC2 antag 39.8µM*.
For CC[C@]1(O)CC(O[C@@H]2CC(N(C)C)C(O)C(C)O2)c2c(cc3c(c2O)C(=O)c2c(O)cccc2C3=O)C1C(=O)OC (some centres not stated) the results were EPAC1 ag val inconclusive and EPAC2 antag 20.7%.
`N#CC(C#N)=NNc1ccc(OC(F)(F)F)cc1` gave EPAC1 ag val -41.1% and EPAC2 antag 39.8µM*.
Screening CCCCCC[C@H]1C(=O)O[C@H](C)[C@H](NC(=O)c2cccc(NC=O)c2O)C(=O)O[C@@H](C)[C@@H]1OC(=O)CC(C)C returned EPAC1 ag val -67.3% and EPAC2 antag 44.7µM*.
Screening OC[C@@H](O)[C@H]1O[C@@H]2O[C@H](C(Cl)(Cl)Cl)O[C@@H]2[C@H]1O returned EPAC1 ag val -1.4% and EPAC2 antag -1.1%.
For CCC(C)(C)c1ccc(O)cc1 the results were EPAC1 ag val -16.5% and EPAC2 antag -10.8%.
For O=C1CS[C@@H](c2ccccc2Cl)c2cc(Cl)ccc2N1 the results were EPAC1 ag val 6.3% and EPAC2 antag 31.6µM*.
`CCCCCCCCCc1ccc(O)cc1` gave EPAC1 ag val inconclusive and EPAC2 antag 44.7µM*.
Screening CCC(OC(C)=O)C(CC(C)NC)(c1ccccc1)c1ccccc1 (configuration not stated) returned EPAC1 ag val 2.9% and EPAC2 antag -4.6%[239 µM].
Screening CCCCCCCCCC[N+](C)(C)CCCCCCCCCC returned EPAC1 ag val -78.0% and EPAC2 antag -28.5%.
Screening CC1(C)[C@H](C=C(Cl)Cl)[C@H]1C(=O)OCc1c(F)c(F)cc(F)c1F returned EPAC1 ag val -6.1% and EPAC2 antag -22.1%.
Screening C[C@H]1CC[C@]2(NC1)O[C@H]1C[C@H]3[C@@H]4CC[C@H]5C[C@@H](O[C@@H]6O[C@H](CO)[C@H](O[C@@H]7O[C@H](CO)[C@@H](O)[C@H](O[C@@H]8OC[C@@H](O)[C@H](O)[C@H]8O)[C@H]7O[C@@H]7O[C@H](CO)[C@@H](O)[C@H](O)[C@H]7O)[C@H](O)[C@H]6O)CC[C@]5(C)[C@H]4CC[C@]3(C)[C@H]1[C@@H]2C returned EPAC1 ag val -2.6% and EPAC2 antag -4.0%.
Screening CC(C)(C)CC(C)(C)c1ccc(O)cc1 returned EPAC1 ag val -211.5% and EPAC2 antag 56.2µM*.
Screening CC[C@H](C)[C@H]1O[C@]2(C=C[C@@H]1C)C[C@@H]1C[C@@H](C/C=C(\C)[C@@H](O[C@H]3C[C@H](OC)[C@@H](O[C@H]4C[C@H](OC)[C@@H](O)[C@H](C)O4)[C@H](C)O3)[C@@H](C)/C=C/C=C3\CO[C@@H]4[C@H](O)C(C)=C[C@@H](C(=O)O1)[C@]34O)O2 returned EPAC1 ag val -42.2% and EPAC2 antag inconclusive.
For Nc1ccccc1C(=O)O the results were EPAC1 ag val -7.1% and EPAC2 antag -1.1%.
Screening CN[C@@]1(c2ccccc2Cl)CCCCC1=O returned EPAC1 ag val 0.9% and EPAC2 antag 5.9%.
Screening CCC(=O)O[C@](Cc1ccccc1)(c1ccccc1)[C@H](C)CN(C)C returned EPAC1 ag val -102.8% and EPAC2 antag -3.5%[239 µM].
`C[C@]12C=CC(=O)C=C1CC[C@@H]1[C@@H]2CC[C@]2(C)OC(=O)CC[C@@H]12` gave EPAC1 ag val -17.0% and EPAC2 antag -5.3%.
C[C@]12CC[C@H]3[C@@H](CCC4=CC(=O)CC[C@@]43C)[C@@H]1CC[C@H]2O was read as EPAC1 ag val 17.4% and EPAC2 antag -36.8%.
Screening COc1cc2c(cc1-c1cc3cc4ccoc4cc3oc1=O)OCO2 returned EPAC1 ag val 5.1% and EPAC2 antag 1.26µM*.
CCCCCCCCCCCCCCCC[N+](C)(C)C was read as EPAC1 ag val -47.3% and EPAC2 antag 39.8µM*!.
`O=C1c2ccccc2-c2cccc3cccc1c23` gave EPAC1 ag val 112µM* and EPAC2 antag 2.5%.
`NCCc1ccc(O)cc1` gave EPAC1 ag val 4.6% and EPAC2 antag -19.7%.
Screening COc1ccc2c3c1O[C@H]1[C@@H](O)C=C[C@H]4[C@@H](C2)N(C)CC[C@@]341 returned EPAC1 ag val 5.4% and EPAC2 antag -0.4%[239 µM].
`Cc1ccccc1-n1c(CF)nc2ccc(N)cc2c1=O` gave EPAC1 ag val -1.2% and EPAC2 antag 7.4%.
CCOC(=O)[C@]12Cc3ccsc3[C@H]1N(Cc1ccccc1)C(=O)c1ccccc12 was read as EPAC1 ag val inconclusive and EPAC2 antag 56.2µM*.
CCN1C[C@]2(COC)[C@H](O)C[C@H](OC)[C@@]34[C@@H]5C[C@@]6(O)[C@H](OC(=O)c7ccccc7)[C@@H]5[C@@](OC(C)=O)([C@@H]([C@H](OC)[C@H]23)[C@@H]14)[C@@H](O)[C@@H]6OC was read as EPAC1 ag val -27.9% and EPAC2 antag 7.5%.
For CCOP(=S)(OCC)SCn1c(=O)oc2cc(Cl)ccc21 the results were EPAC1 ag val 4.8% and EPAC2 antag 31.6µM*.
COc1cc2occc2c2oc(=O)ccc12 was read as EPAC1 ag val inconclusive and EPAC2 antag 15.5%.
`CN1CC[C@]23c4c5ccc(O)c4O[C@H]2[C@@H](O)CC[C@H]3[C@H]1C5` gave EPAC1 ag val -1.4% and EPAC2 antag 29.6%[239 µM].
`CCCCCCCCCC(CC)c1ccc(S(=O)(=O)O)cc1` (configuration not stated) gave EPAC1 ag val -196.1% and EPAC2 antag 56.2µM*!.
